Screening data (PubChem BioAssay)
This is one part of a sample in which hits are shown more often than they occur.
S aureus helic – S. aureus DNA helicase inhibition; purified S. aureus helicase, fluorescence unwinding assay; inhibition, % (concentration not given with the values); 120,000 tested, 0.05% active; AID 485395; in the data active means inhibition above about 25%, passing the limit was not always enough;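 further: 0% = mean of negative control wells and 100% = mean of positive control wells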
Sa growth inh – blocks Staphylococcus aureus growth | S. aureus RN4220 growth, OD600, 20 h, 42 °C; hits give low values | relative growth, % (concentration not given with the values) | 170,000 tested, 0.53% active;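 active means relative growth at most 50% at the other temperature and 20+ points below 30 °C, or under 10% at both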
Starred values were filed as active, the others as inactive; · = no result given; ! = not active in a repeat.

SMILES	S aureus helic	Sa growth inh
c1c(SSc2cn3c(n2)CCC3)nc2n1CCC2	3.0	-0.6*
C[C@H]1COc2c(C3(N)CC3)c(F)cc3c(=O)c(C(=O)O)cn1c23	·	-0.9*
Cc1ccc2c(CC(=O)NCC3COc4ccccc4O3)coc2c1 (stereo not given)	3.0	137.4
Cc1ccccc1Cn1c2ccccc2c2cnn(CC(=O)NCc3cccc(Cl)c3)c(=O)c21	·	106.1
CCc1ccc[n+](OC(=O)N(CC)CC)c1	15.0	0.1*
Cc1ccc(NC(=O)c2ccc(=O)n(CC(=O)Nc3cccc(C)c3)n2)cc1	·	114.2
CC1(C)CC(OC(=O)c2ccccc2)CC(C)(C)N1	14.0	106.9
COCCn1c(=O)[nH]c2cc(C(=O)N3CCN(c4ccc(F)cc4)CC3)ccc2c1=O	·	102.1
COC(=O)c1ccc2[nH]c3c(c2c1)CCCC3	10.0	82.8
CCCNc1ccccc1N	3.0	6.7*
O=C(CC(c1cccs1)N1Cc2ccccc2C1=O)Nc1ccc(F)cc1 (stereo not given)	·	101.2
O=S(=O)(N=C1SCCS1)c1ccccc1	-12.0	·
C/C(=N\O)c1cc(-c2ccccc2)no1	·	-0.7*
S=C(S)N1CCCC1	-5.0	1.7*
CCCN1C(C(=O)c2ccccc2)=C(OC(=O)c2ccc(F)cc2)c2ccccc2S1(=O)=O	·	25.9
CC(=O)Nc1ccc(NC(=O)c2ncoc2-c2ccco2)cc1	·	88.4
CCCCOc1ccc(S(=O)(=O)n2nc(C)c(S(=O)(=O)N3CCC(C)CC3)c2C)cc1	·	72.8
C[n+]1ccc(/C=C/c2ccc3c(c2)OCO3)c2ccccc21	-33.0	0.0*
CCCN(C(=O)Cc1c(C(=O)O)[nH]c2ccc(Cl)cc12)c1ccc(OCC)cc1	·	28.6*
CN(C)c1cc(-c2ccc(Cl)cc2)oc(=O)c1Cl	·	104.5
CCC(c1nnc(SCC(=O)NCCc2ccc(Cl)cc2Cl)o1)N(C)C (stereo not given)	44.0*	87.8
CN(C)c1ccc(/C=C2\SC(=O)NC2=O)cc1	-22.0	·
COC(=O)c1n[nH]n(-c2cc(Cl)cc(Cl)c2)c1=O	·	89.7
COc1ccc(C(=O)CN2C=NS(=O)(=O)c3ccccc32)cc1	-3.0	110.3
COc1cccc(CNC(=O)CN(c2ccc(C)cc2)S(=O)(=O)N(C)C)c1OC	·	96.5
SMILES	S aureus helic	Sa growth inh
CC[C@H]1OC(=O)[C@H](C)[C@@H](O[C@H]2C[C@@](C)(OC)[C@@H](O)[C@H](C)O2)[C@H](C)[C@@H](O[C@@H]2O[C@H](C)C[C@H](N(C)C)[C@H]2O)[C@](C)(O)C[C@@H](C)/C(=N\OCOCCOC)[C@H](C)[C@@H](O)[C@]1(C)O	·	0.1*
Oc1c(C(O)(C(F)(F)F)C(F)(F)F)ccc2cccnc12	13.0	-0.3*
CCN(C(=O)Cc1c(C(=O)O)[nH]c2ccc(Cl)cc12)c1ccc(C)c(C)c1	6.0	79.9
Cc1ccc(OC(=O)c2cccnc2)cc1	-5.0	98.1
CC(C)c1nn2c(=O)cc(COC(=O)COc3ccccc3F)nc2s1	·	110.9
O=C(O)CC1(CC(=O)Nc2ccc(OC(F)(F)F)cc2)CCCC1	·	93.7
CCOC(NC(=O)c1ccccc1)(C(F)(F)F)C(F)(F)F	·	113.9
O=C(Nc1ncc(Cc2ccccc2Cl)s1)c1ccco1	-8.0	·
N#C/C(=N\Nc1cccc(Cl)c1)C(=O)c1ccco1	-9.0	1.8*
CCOC(=O)c1ccc(CNC(=O)CSc2nnnn2-c2ccc(Cl)cc2)o1	5.0	80.8
Cc1cc(C(=O)COc2ccc(-c3nnco3)cc2)c(C)n1-c1ccc2c(c1)OCCO2	16.0	71.1
CC(C)(C)NC(=O)Nc1ccccc1C(N)=O	1.0	101.2
CCc1ccccc1NC(=O)CCCN1C(=O)CCn2nc(-c3cn(C)c4ccccc34)cc21	·	114.4
COc1cccc(C(CC(=O)c2ccc(Cl)cc2)C(C#N)C#N)c1 (stereo not given)	2.0	50.6
COc1ccc(N2CCN(c3c4c(nc5nncn35)CCC4)CC2)cc1	·	94.5
COC(NC(=O)Nc1nc2ccccc2s1)(C(F)(F)F)C(F)(F)F	3.0	5.5*
COC(=O)c1cc(=O)n(-c2cc(Cl)cc(Cl)c2)[nH]1	40.0	13.4*
Oc1c(C(c2cccs2)N2CCCCC2)ccc2cccnc12 (stereo not given)	10.0	8.1*
COc1cccc(-n2cc(C(=O)N(C)C3CCCCC3)c3ccccc3c2=O)c1	-32.0	71.7
O=S(=O)(Nc1ccc2oc3c(c2c1)CCCC3)c1ccc(F)cc1	0.0	38.8*
CC(NC(=O)c1cc(=O)c2ccccc2o1)C(c1ccccc1)N1CCOCC1 (stereo not given)	35.0*	82.3
Cc1c(CN(C)C)c2c(n1C)C(=O)c1ccc(Br)cc1-2	64.0*	87.4
Cc1ccc(S(=O)(=O)CCC(=O)O)cc1	6.0	78.2
COc1ccc(CN(C)C(=O)COc2ccc(-c3nnco3)cc2)c(OC)c1OC	8.0	95.5
FC(F)(F)c1ccc(-c2nnc(-c3cccs3)o2)cc1	·	108.1
SMILES	S aureus helic	Sa growth inh
Cn1ccccc1=S	-2.0	100.8
CN(C(=O)COC(=O)c1cccnc1Nc1cccc(C(F)(F)F)c1)C1CCS(=O)(=O)C1 (stereo not given)	1.0	114.2
CCCn1c(SCC(=O)NCCc2ccccc2)nc(O)cc1=O	-5.0	83.2
O=C1NC(=S)S/C1=C\C=C\c1ccccc1	10.0	6.9*
c1ccc(-c2nsc(NC3Cc4ccccc4C3)n2)cc1	·	66.1
O=C(Nc1c[nH]c2ccccc12)N1CCCc2ccccc21	11.0	37.1
N=C(N)SCc1cn(-c2ccccc2)nc1-c1ccc(Br)cc1	-6.0	1.1*
CCn1c2ccc(Cl)cc2c2cc(Cl)ccc21	·	107.6
CC(C)CCNC(=O)c1cccn2c(=O)c3cc4ccccc4cc3nc12	-69.0	120.8
CCCSC(=S)c1c(C)[nH]n(-c2ccc(C)cc2)c1=O	·	122.8
O=C(NC1CCCCCC1)C1c2ccccc2C(=O)N1Cc1ccc(F)cc1 (stereo not given)	·	93.6
COc1ccc(Nc2nc(N)nc(CSC(=S)N(C)C3CCCCC3)n2)cc1	-12.0	117.8
O=c1cc(C(F)(F)F)[nH]c2c(OC(F)(F)F)cccc12	·	3.4*
O=C(/C=C(\O)c1ccccc1)C(=O)Nc1cccc(F)c1	20.0	-0.6*
CCCOc1cccc(C(=O)Nc2cccc3cccnc23)c1	·	92.8
